Measured values taken from PubChem BioAssay AID1117290 (Broad Institute, 2014).
Measured potencies and affinities stand elsewhere. Calls of active or inactive are those of the source.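 How the source made its calls: active means every replicate test called active, each showing a drop in signal with a fitted potency within twice the top tested dose; inconclusive means tests disagree, or fits are weak, flat midrange or poor; inactive means every test flat, rising or fitted past the limit.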

Assay: lung carcinoma cell viability loss – CellTiter-Glo luminescence, dry powder, set 18, cytotoxicity control, dose response (AID 1117290)
Conditions: A549 viability, CellTiter-Glo ATP luminescence, 72 h; series mostly up to 26 µM

| SMILES | outcome |
| --- | --- |
| O=S(=O)(Nc1cc(C(F)(F)F)ccc1N1CCCCC1)c1ccc(C(F)(F)F)cc1 | inactive |
| COc1ccc(C(=O)O)cc1S(=O)(=O)Nc1cccc(N2CCCCC2)c1C(F)(F)F | inactive |
| O=S(=O)(Nc1cc(C(F)(F)F)ccc1N1CCCCC1)c1ccc(Cl)cc1 | inactive |
| O=S(=O)(Nc1cc(C(F)(F)F)ccc1N1CCCCC1)c1cc(Cl)cc(Cl)c1 | inactive |
| O=S(=O)(Nc1cc(C(F)(F)F)ccc1N1CCCCC1)c1ccc(-c2ccccc2)cc1 | inactive |
| COc1cccc(NC(=O)NC2(C(=O)N3CCN(C(C)=O)CC3)CCCCC2)c1 | inactive |
| COc1ccc(C(=O)Nc2cc(C)ccc2N2CCCCC2)cc1S(=O)(=O)O | inactive |
| O=[N+]([O-])c1cccc(S(=O)(=O)Nc2cc(C(F)(F)F)ccc2N2CCCCC2)c1 | inactive |
| CC(=O)N1CCN(C(=O)C(C)(C)NC(=O)Nc2ccc(C)cc2)CC1 | inactive |
| COc1ccc(C(=O)O)cc1S(=O)(=O)Nc1cc(C(F)(F)F)ccc1N(C)C | inactive |
| CC(=O)N1CCN(C(=O)C2(NC(=O)Nc3cccc(C(F)(F)F)c3)CCCCC2)CC1 | inactive |
| Cc1ccc(NC(=O)NC2(C(=O)N3CCN(c4ccccc4)CC3)CCCCC2)cc1 | inactive |
| COc1ccc(C(=O)O)cc1S(=O)(=O)N1CCN(c2ccc(C(F)(F)F)cc2N)CC1 | inactive |
| O=S(=O)(O)c1ccc(N2N=C(c3ccccc3)CC2c2ccccc2)cc1 (stereo unspecified) | inactive |
| COc1ccc(C(=O)Nc2cccc(C(F)(F)F)c2)cc1S(=O)(=O)O | inactive |
| CC(=O)N1CCN(C(=O)C2(NC(=O)Nc3ccc(C(C)C)cc3)CCCCC2)CC1 | inactive |
| COc1ccc(C(=O)Nc2cc(C(F)(F)F)ccc2N2CCCCC2)cc1S(=O)(=O)O | inactive |
| CC(=O)N1CCN(C(=O)C2(NC(=O)Nc3ccc(C(F)(F)F)cc3)CCCCC2)CC1 | inactive |
| O=S(=O)(Nc1cc(C(F)(F)F)ccc1N1CCCCC1)c1ccccc1 | inactive |
| COc1ccc(C(=O)Nc2ccccc2N2CCCCC2)cc1S(=O)(=O)O | inactive |
| Cc1ccc(NC(=O)NC2(C(=O)N3CCNCC3)CCCCC2)cc1 | inactive |
| CC(=O)N1CCN(C(=O)C2(NC(=O)Nc3ccccc3)CCCC2)CC1 | inactive |
| O=C(Nc1cc(C(F)(F)F)ccc1N1CCCCC1)c1ccc(S(=O)(=O)O)cc1 | inactive |
| O=[N+]([O-])c1ccc(S(=O)(=O)Nc2cc(C(F)(F)F)ccc2N2CCCCC2)c([N+](=O)[O-])c1 | inactive |
| CC(=O)N1CCN(C(=O)CNC(=O)Nc2ccc(C)cc2)CC1 | inactive |
| CC(=O)N1CCN(C(=O)C2(NC(=O)Nc3ccccc3C(F)(F)F)CCCCC2)CC1 | inactive |
